Nine molecules from PubChem BioAssay (NCI) can be followed below.

The panel holds about 83,000 compounds, 20% with a hit somewhere; the sample as a whole holds those more often.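 In brief: 96-well plates, 48 h treatment, single concentration, percent growth endpoint.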 Values without a mark were called inactive. Activity calls are given as the source filed them. How the source made its calls: active means growth percent below 10; inactive means the rest.

Assay in all cases: NCI-60 one-dose screen, 48 h (100 = growth as untreated, 0 = no growth, -100 = all killed)
Conditions in all cases: 10 µM unless noted

The test system of test [1] is RPMI-8226 leukemia.
Test [2] concerns OVCAR-8 ovarian.
The test system of test [3] is OVCAR-5 ovarian.
In test [4] the test system is OVCAR-4 ovarian.
For test [5], the system named is SK-OV-3 ovarian.
Test [6] has as its system IGROV1 ovarian.
For test [7], the system named is OVCAR-3 ovarian.
In test [8] the test system is HS 578T breast.
Test [9] deals with NCI/ADR-RES ovarian.
Test [10] relates to T-47D breast.
Test [11] has as its system BT-549 breast.
For test [12], the system named is MDA-MB-435 melanoma.
Test [13] relates to SW-620 colon.
Test [14] relates to MCF7 breast.
Test [15] concerns HCT-116 colon.
Test [16] relates to HCC-2998 colon.
Test [17] concerns KM12 colon.

Regarding `CCOc1nc(-c2ccccc2)cc2c(O)c(C(=O)n3nc(C)cc3C)[nH]c(=O)c12`, the growth was 103% in [1]; 101% in test [2]; 106% in test [3]; 100% in test [4]; 102% in [5]; 97.4% in test [6]. Moreover, the growth was 112% in test [7]; 115% in test [8]; 111% in test [9]; 107% in test [10]; 99.9% in test [11]; 112% in [12]. The growth is 115% in [13]; 101% in test [14]; 101% in test [15]; 112% in test [16]; 106% in test [17].
Consider `COC(=O)CCC1=C(C)/C(=C/c2[nH]c(-c3ccc[nH]3)cc2OC)N=C1C`, for which the growth was -57% (active) in test [1]; 10% in test [2]; 35% in test [3]; 23.4% in test [4]; 40% in test [5]; 25.9% in test [6]. Further, the growth is -56.9% (active) in [7]; 1.28% (active) in [8]; 14.8% in [9]; -36% (active) in [10]; 14.3% in test [11]; -13.5% (active) in [12]. Besides, the growth in test [13] was 8.99% (active); in test [14] it was 1.82% (active); in [15] it was -61.8% (active); in test [16], 9.8% (active); in test [17] it was 5.49% (active).
For `COC(=O)[C@]12CC[C@@H](C)[C@H](C)[C@@H]1C1=CC[C@@H]3[C@@]4(C)C[C@@H](OC(=O)c5ccco5)[C@H](O)[C@@](C)(CO)[C@@H]4[C@H](O)C[C@@]3(C)[C@]1(C)CC2`, the growth in [1] is -64.7% (active); in test [2], -76.1% (active); in [3], -85.3% (active); in test [4], -67.9% (active); in test [5] it was -97.2% (active); in test [6], -65% (active). In addition, the growth is -93.8% (active) in [7]; -39.9% (active) in test [8]; -80.6% (active) in test [9]; -68.3% (active) in test [10]; -68.1% (active) in test [11]; -86.7% (active) in [12]. Further, the growth in [13] is -81.4% (active); in test [14], -73.7% (active); in test [15], -63.3% (active); in test [16], -89.1% (active); in test [17], -85.8% (active).
`C/C(=C\CCc1ccsc1)CC/C=C(\C)CCCN1CCN(CCO)CC1`: the growth in [1] is -18.9% (active); in [2], 59.3%; in test [3], 71.8%; in test [4] it was 41.9%; in test [5], 77.4%; in test [6], 52.8%. The growth was 64.6% in [7]; 49.5% in test [8]; 56.3% in test [9]; 36.2% in test [10]; 30.1% in [11]; 41% in [12]. In addition, the growth in test [13] is -11.4% (active); in [14], 26.3%; in test [15], 26%; in [16], 19.8%; in test [17] it was 27.1%.
For `O=C(Nc1ccccc1Cl)c1cnc2ccc(C3CCNCC3)cn12`, the growth was 108% in test [1]; 65.5% in [2]; 30.8% in [3]; 101% in [4]; 40.3% in test [5]; -50.5% (active) in [6]. Besides, the growth in [7] is 62.2%; in test [8], 9.47% (active); in test [9] it was 90.5%; in [10], 51.8%; in test [11], 97.8%; in test [12] it was 86%. In addition, the growth in [13] is 96.6%; in [14] it was 83.6%; in test [15], 58.2%; in test [16] it was 123%; in [17], 110%.
Take `CCN1C(=O)c2ccc3c4c(ccc(c24)C1=O)C(=O)N(CCCNCc1ccccc1OC)C3=O`: the growth in test [1] is -23% (active); in test [2], -22.9% (active); in test [3] it was -90.6% (active); in test [4] it was -60.3% (active); in test [5] it was 11.1%; in test [6], -63% (active). Also, the growth in [7] was -20.1% (active); in test [8], -31.2% (active); in test [9] it was 4.44% (active); in test [10] it was -50.5% (active); in test [11], -75.9% (active); in test [12], -80.3% (active). The growth was -57.4% (active) in [13]; -25.5% (active) in test [14]; -79% (active) in test [15]; -82.6% (active) in [16]; -35.1% (active) in [17].
For the molecule `COc1cc(OC)c2sc(-c3ccc(-n4cncc4-c4ccc(N)cc4)cc3)nc2c1`, the growth in test [1] is 64%; in test [2], 77.4%; in [3], 100%; in [4] it was 63.1%; in [5], 120%; in [6] it was 104%. For the same molecule, the growth in test [7] is 77.6%; in [8], 103%; in [9], 68.9%; in test [10] it was 60.6%; in [11], 82.4%; in [12] it was 62.9%. Further, the growth was 91.2% in test [13]; 63.4% in test [14]; 70.2% in test [15]; 96.2% in [16]; 64.1% in test [17].
`CCC(O)C(C)(C)C` (stereo not drawn): the growth is 122% in test [1]; 103% in test [2]; 114% in test [3]; 118% in test [4]; 110% in test [5]; 112% in [6]. Further, the growth in test [7] is 123%; in test [8] it was 95.8%; in test [9], 97.7%; in test [10], 112%; in test [11] it was 108%; in test [12], 105%. For the same molecule, the growth in [13] is 101%; in [14] it was 113%; in [15], 106%; in test [16], 106%; in [17], 113%.
As for `CC(C)c1ccc(C(=O)Nc2sc3c(CN(C)C)c(O)ccc3c2C(N)=O)cc1`, the growth was -31.8% (active) in [1]; 51.5% in [2]; 59.4% in test [3]; 48.5% in test [4]; 70.6% in test [5]; 27.3% in test [6]. Moreover, the growth in test [7] was 62.7%; in test [8] it was 69.1%; in test [9] it was 51.6%; in [10] it was 54.2%; in test [11], 64.4%; in test [12], 63%. For the same molecule, the growth in test [13] is -37.8% (active); in [14], -16.2% (active); in [15] it was -46.5% (active); in test [16] it was -54.6% (active); in test [17], 6.38% (active).
